# Reference: PubChem BioAssay (NCI)
# Compounds without any hit were thinned out: in the full panel of roughly 83,000, 20% have a hit.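 Compound tested at a single concentration for 48 hours in 96-well plates; a percent growth value below 10 was scored as active.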 A number with no mark means an inactive call. Active and inactive are the calls of the source.
# Key:
# Assay in all cases: NCI-60 one-dose screen, 48 h (100 = growth as untreated, 0 = no growth, -100 = all killed)
# Conditions in all cases: 10 µM unless noted
# SK-MEL-2 melanoma = tested on: SK-MEL-2 melanoma
# EKVX NSCLC = tested on: EKVX NSCLC
# SN12C renal = tested on: SN12C renal
# UO-31 renal = tested on: UO-31 renal
# TK-10 renal = tested on: TK-10 renal
# ACHN renal = tested on: ACHN renal
# CAKI-1 renal = tested on: CAKI-1 renal
# CCRF-CEM leukemia = tested on: CCRF-CEM leukemia
# MOLT-4 leukemia = tested on: MOLT-4 leukemia
# SR leukemia = tested on: SR leukemia
# RPMI-8226 leukemia = tested on: RPMI-8226 leukemia
# OVCAR-8 ovarian = tested on: OVCAR-8 ovarian
# OVCAR-5 ovarian = tested on: OVCAR-5 ovarian
# OVCAR-4 ovarian = tested on: OVCAR-4 ovarian
# SK-OV-3 ovarian = tested on: SK-OV-3 ovarian
# IGROV1 ovarian = tested on: IGROV1 ovarian
# OVCAR-3 ovarian = tested on: OVCAR-3 ovarian
# HS 578T breast = tested on: HS 578T breast
# NCI/ADR-RES ovarian = tested on: NCI/ADR-RES ovarian
Structure (SMILES),growth (SK-MEL-2 melanoma),growth (EKVX NSCLC),growth (SN12C renal),growth (UO-31 renal),growth (TK-10 renal),growth (ACHN renal),growth (CAKI-1 renal),growth (CCRF-CEM leukemia),growth (MOLT-4 leukemia),growth (SR leukemia),growth (RPMI-8226 leukemia),growth (OVCAR-8 ovarian),growth (OVCAR-5 ovarian),growth (OVCAR-4 ovarian),growth (SK-OV-3 ovarian),growth (IGROV1 ovarian),growth (OVCAR-3 ovarian),growth (HS 578T breast),growth (NCI/ADR-RES ovarian)
COc1ccc(-c2nc(SCCC(C)C)nc(N/N=C(/C)c3ccc(C)cc3)c2C#N)cc1,106%,90.8%,75%,66%,107%,89.6%,83.2%,94.4%,88.3%,91.2%,88%,88.1%,85.4%,103%,95.7%,84.7%,102%,85.1%,89.8%
CC(C)CCSc1nc(NNC(N)=O)c(C#N)c(-c2ccccc2)n1,107%,99.9%,95%,85.1%,105%,97%,93.7%,100%,110%,105%,99.4%,104%,97.8%,113%,107%,103%,108%,112%,102%
COc1ccc(C(=O)c2cc(C)c(OC)c(C)c2)c(OC)c1O,26.8%,59.2%,28.8%,36.6%,58.5%,22.5%,39.5%,16.3%,23.4%,18.8%,25.9%,11.3%,46.9%,41.1%,-10.5% (active),25.9%,-15.8% (active),18.1%,1.87% (active)
CC(C)C1C2=C(NCCN1C(=O)Cc1ccccc1)C(C)(C)N(Cc1ccccc1)C2=O (centres undefined),94.3%,94.5%,98.5%,87.3%,97.3%,101%,84.2%,111%,96.8%,106%,102%,100%,102%,104%,93.5%,98.8%,102%,103%,99%
COc1ccc(-c2ncc(-c3ccccc3)[nH]2)cc1OC,118%,106%,100%,109%,256%,111%,108%,18%,-81.9% (active),11%,89.5%,113%,113%,116%,125%,119%,103%,102%,121%
Cc1cccc(Oc2ccc(Nc3ncnc4ccc(NC(=O)CN(C)C)cc34)cc2Cl)c1,84.2%,31.6%,36.7%,23.3%,36%,16.8%,40.8%,47.7%,25.9%,1.9% (active),46.6%,57.3%,60.9%,45.2%,16%,3.8% (active),40.7%,68%,47.2%
Clc1ccc(C2CC(c3cccc(Nc4ccncc4)c3)=NN2c2cc(Cl)cc(Cl)c2)cc1 (centres undefined),107%,74.3%,76.3%,71.2%,94.8%,77.2%,55.3%,11.3%,7.7% (active),6.05% (active),43.4%,-7.8% (active),84.4%,33.7%,90.7%,44.6%,76.9%,78%,68.3%
O=C(Nc1ccc2cc3ccc(NC(=O)N4CCCCCC4)cc3nc2c1)N1CCCCCC1,-69% (active),-41% (active),-57.6% (active),-85.4% (active),-62.3% (active),-93.6% (active),-64.7% (active),8.09% (active),-21.2% (active),8.09% (active),-36.8% (active),-28.3% (active),4.88% (active),-44.8% (active),-36.7% (active),-48.5% (active),-69.2% (active),-33.2% (active),36.7%
C=CCn1c(SCC(=O)Nc2ccc(C(=O)/C=C/c3cc(OC)c(OC)c(OC)c3)cc2)nnc1-c1cc(-c2ccc(S(C)(=O)=O)cc2)nc2ccccc12,103%,90.9%,88.5%,78.4%,159%,91.9%,77.3%,35%,56.3%,13.9%,-5.82% (active),68.6%,112%,94.5%,127%,72.8%,85.9%,95.3%,91.3%
Fc1cc(C2=NNC(c3ccc[nH]3)C2)ccc1-n1ccc(C(F)(F)F)n1 (centres undefined),102%,84.7%,85.6%,52.1%,117%,91%,66.5%,68.3%,77.5%,77.9%,0.914% (active),89%,96.7%,93.6%,112%,90%,85.6%,103%,90.6%
CC1(C)CC[C@]2(C(=O)NCC#CCN3CCOCC3)CC[C@]3(C)C(=CC[C@@H]4[C@@]5(C)Cc6c([nH]c7ccccc67)C(C)(C)[C@@H]5CC[C@]43C)[C@@H]2C1,94.6%,96.8%,94.4%,81.6%,95.7%,73.1%,81.9%,83.1%,72.3%,90.9%,57.9%,90.8%,99.6%,91%,97.8%,116%,95.1%,107%,97%
CC(=O)[C@@H]1CC[C@]2(C(N)=O)CC[C@]3(C)[C@H](CC[C@@H]4[C@@]5(C)CCC(=O)C(C)(C)[C@@H]5CC[C@]43C)[C@@H]12,100%,90.1%,102%,98.7%,107%,97.1%,89.6%,99%,92.5%,94.4%,80.4%,109%,101%,89.1%,90.6%,107%,103%,120%,98.7%
COc1cc2nc(-c3ccc(C(F)(F)F)cc3)cc(OCCN3CCC(O)CC3)c2cc1OC,103%,61.9%,57.5%,52.4%,86.1%,75.5%,34.6%,84.8%,77%,35.4%,41.2%,80%,51%,88.3%,85.4%,42.1%,93.8%,79.1%,53.5%
O=C(NNc1nc(Cl)nc(N2CCN(C(c3ccccc3)c3ccccc3)CC2)n1)c1ccccc1,-27% (active),64%,-24.2% (active),68.9%,126%,-39% (active),-51.9% (active),-25.1% (active),-39.2% (active),-37.4% (active),57.8%,3.15% (active),88.7%,-16.1% (active),128%,-92.6% (active),-90.5% (active),36.3%,20.7%
C=C(C)[C@@H]1CC[C@]2(CO)CC[C@]3(C)[C@H](CC[C@@H]4[C@@]5(C)CCCNC(C)(C)[C@@H]5CC[C@]43C)[C@@H]12,78.8%,63.3%,45.9%,53.8%,80.8%,50.2%,38.4%,12.4%,4.4% (active),-40.4% (active),-36.9% (active),23.5%,75%,31.8%,92.2%,36.3%,44.4%,46.8%,44.8%
COc1cc(C2CC(c3cccc(Nc4ccncc4)c3)=NN2c2cc(Cl)cc(Cl)c2)cc(OC)c1OC (centres undefined),71.4%,65.8%,9.72% (active),28.4%,34%,-66.5% (active),8.57% (active),-17.5% (active),-22.7% (active),0.528% (active),-13.7% (active),-8.55% (active),65.1%,6.43% (active),76.2%,-2.86% (active),3.71% (active),0.285% (active),51.4%
